# Assay results as given in PubChem BioAssay (NCI).
# About 83,000 compounds went through this panel and 20% of them were active in at least one assay; those are over-represented in the sample as a whole.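 Cells were grown in 96-well plates and exposed to the test compound at a single concentration for 48 hours; results are reported as percent growth, with values below 10 considered active.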 Unmarked numbers belong to inactive results. Calls of active or inactive are those of the source.
# Test system: KM12 colon
# Test: NCI-60 one-dose screen, 48 h (100 = growth as untreated, 0 = no growth, -100 = all killed)
# Settings: 10 µM unless noted
row,Compound,growth
1,O=C(/C=C/c1c(-c2ccc(Cl)cc2)nn(-c2ccccc2)c1C(F)(F)F)c1ccc(Cl)cc1,84.8%
2,Cc1c(C)c([N+](=O)[O-])c(C)c([N+](=O)[O-])c1C,108%
3,CC(c1ccccc1)C(C(=O)c1ccccc1)c1ccccc1 (stereo not given),104%
4,COc1cc(NC(=O)CSc2nc3ccc(C)cc3c(=O)n2Cc2ccccc2)cc(OC)c1OC,57.9%
5,CSc1nc2sc3cccc(Cl)c3n2c(=N)c1C#N,101%
6,CCN(c1ccccc1)S(=O)(=O)c1cc([N+](=O)[O-])ccc1Cl,54.1%
7,COC1=CC(=O)c2ccccc2C1=O,94.8%
8,COC(=O)c1ccc2c(c1)[n+](=O)c(C(C)=O)c(C(F)(F)F)n2[O-],-93.5% (active)
9,Cc1nc2ccc(Cl)cn2c1-c1nnc(SCc2ccc([N+](=O)[O-])cc2)o1,72.9%
10,COc1ccc(/C=C/C(=O)Nc2cc(/C=C\c3cc(OC)c(OC)c(OC)c3)cc(OC)c2OC)cc1OC,17.1%
11,N#C/C(=C\c1cccc(C#N)c1)c1ccccc1,102%
12,C[C@H]1[C@H]2[C@H]3CC[C@@H]4[C@@]5(C)CC[C@H](O)C(C)(C)[C@@H]5CC[C@@]4(C)[C@]3(C)CC[C@]23CO[C@]1(C)[C@@H](C(=O)/C=C\c1ccco1)C3,100%
13,COc1cc2cc(Oc3cccc(NC(=O)Nc4cc(C(F)(F)F)cc(C(F)(F)F)c4)c3)c(C)nc2cc1OC,5.61% (active)
14,Cc1ncc(C(=O)Nc2ccc(CN3CCN(C)CC3)c(C(F)(F)F)c2)cc1C#Cc1cnc(N)cc1C#N,-83.1% (active)
15,Cc1ccc(-n2nc3c(c(C#N)c2=O)CC(c2ccccc2[N+](=O)[O-])C([N+](=O)[O-])=C3O)cc1 (stereo not given),82.3%
16,C#Cc1cccc(NC(=O)c2cccc(NC(=O)CCl)c2)c1,16.8% [8.25 µM]
17,N#CC1=C(N)Oc2c(ccc3ccccc23)C1c1ccccc1Cl (stereo not given),12.8%
18,O=C(CSc1nc2ccccc2[nH]1)NCc1ccccc1,105%

row,Compound,growth
1,COc1ccc(-c2nc(S(=O)(=O)c3ccccc3)c(S(=O)CC(=O)N3CCC(C)CC3)o2)cc1 (stereo not given),68.1%
2,COc1cc(C2C3=C(COC3=O)N(CCO)c3cc4c(cc32)OCO4)cc(OC)c1OC (stereo not given),5.43% (active)
3,N#Cc1c(-c2ccccc2)nc2c(c(-c3ccccc3)nn2-c2ccccc2)c1-c1ccc(O)cc1,47.1%
4,CC(=O)[C@H]1CCC/C=C/[C@@H]2C[C@H](O)C[C@H]2[C@H](O)/C=C/C(=O)O1,-26.9% (active)
5,O=C1/C=C/[C@@H](O)[C@@H]2C[C@@H](O)C[C@H]2/C=C/CCC[C@H](CCc2cccc3ccccc23)O1,-37.9% (active)
6,CC(C)(C)[Si](C)(C)OC1[C@@H](O[Si](C)(C)C(C)(C)C)[C@@H](CNC(=O)NC(=O)CCl)O[C@H]1n1cnc2c(NC(=O)Nc3ccccc3)ncnc21 (stereo not given in full),-79.4% (active)
7,COc1cc(CC(=O)n2ncc3ccc(N)cc32)cc(OC)c1OC,82.6%
8,Cc1cc2c(c(C)c1Cl)C(=O)/C(=C/c1ccc(O)c(O)c1)O2,109%
9,O=C1C=CC(=O)N1c1cccc(Cl)c1,104%
10,COC(=O)C(CC=O)C(=O)C(=O)Nc1cccc(C(F)(F)F)c1 (stereo not given),100%
11,CN(CCN(C)c1ccc(C(=N)N)cc1)c1ccc(C(=N)N)cc1,91.3%
12,O=C1/C=C/[C@@H](O)[C@@H]2C[C@@H](O)C[C@H]2/C=C/CCC[C@H](CCc2ccc3ncccc3c2)O1,-40.3% (active)
13,C#Cc1cccc(NC(=O)Nc2cccc(NC(=O)CCl)c2)c1,32.9% [8.25 µM]
14,N#CC(C(=O)/C(=N/NC(=O)c1ccccc1O)C(C#N)c1ccccc1)c1ccccc1 (stereo not given),46.5%
15,O=[N+]([O-])c1ccc(N=Nc2cc(S(=O)(=O)O)c3cccc(S(=O)(=O)O)c3c2O)cc1,118%
16,C=CCn1c(-c2ccc(-c3nc4ccc(C)cc4[nH]3)cc2)n[nH]c1=S,105%
17,O=C1Nc2ccccc2/C1=C\c1c(-c2ccccc2)nc2ccccn12,23.3%
